The source made the active and inactive calls. The calls were made as follows: active = hit-call score of the fitted dose curve at least 0.9, where 1 is the maximum; inactive = score below 0.9.
Columns and labels:
[1] = read-out: Forkhead box O1 (FOXO1), FOXO1 (gene 2308); assay: LTEA_HepaRG_FOXO1: Life Technologies and Expression Analysis (LTEA) Assay for Forkhead box O1 (FOXO1) using HepaRG (AID 2283456); conditions: mRNA level, 48 h; actives raise or lower the signal
In short: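 Readout is FOXO1 transcript level by multiplexed qRT-PCR against three housekeeping genes, curve-fitted in both directions relative to 0.5% DMSO vehicle. Human HepaRG cultures received chemicals for 48 h, up to 100 uM in half-log steps.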

[2] = read-out: growth arrest and DNA damage 45 (GADD45A), GADD45A (gene 1647); assay: LTEA_HepaRG_GADD45A: Life Technologies and Expression Analysis (LTEA) Assay for growth arrest and DNA damage 45 (GADD45A) using HepaRG (AID 2283458); conditions: mRNA level, 48 h; actives raise or lower the signal
In short: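 Differentiated HepaRG cells exposed 48 h in serum-free induction medium to 8 concentrations, top 100 uM in half-log steps, 0.5% DMSO. GADD45A mRNA quantified by qRT-PCR, normalized to ACTB, GAPDH and POLR2A; bidirectional fit versus DMSO.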

[3] = read-out: Forkhead box O3 (FOXO3), FOXO3 (gene 2309); assay: LTEA_HepaRG_FOXO3: Life Technologies and Expression Analysis (LTEA) Assay for Forkhead box O3 (FOXO3) using HepaRG (AID 2283459); conditions: mRNA level, 48 h; actives raise or lower the signal
In short: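 HepaRG, 48 h post-dose; 8 conc., half-log from 100 uM, 0.5% DMSO, duplicates; serum-free induction medium. Readout: FOXO3 mRNA, TaqMan qRT-PCR, housekeeping-normalized. Bidirectional curve fit vs DMSO baseline.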

[4] = read-out: ABC Transporter (ABCB1), ABCB1 (gene 5243); assay: LTEA_HepaRG_ABCB1: Life Technologies and Expression Analysis (LTEA) Assay for ABC Transporter (ABCB1) using HepaRG (AID 2283460); conditions: mRNA level, 48 h; actives raise or lower the signal
In short: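 Expression of ABCB1 was quantified by qRT-PCR against three housekeeping genes after human HepaRG cultures received test chemicals for 48 hours. Concentrations spanned eight half-log steps topping at 100 uM in 0.5% DMSO; gain or loss of signal was fitted relative to vehicle.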

[5] = read-out: ABC Transporter (ABCC3), ABCC3 (gene 8714); assay: LTEA_HepaRG_ABCC3: Life Technologies and Expression Analysis (LTEA) Assay for ABC Transporter (ABCC3) using HepaRG (AID 2283462); conditions: mRNA level, 48 h; actives raise or lower the signal
In short: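 Transcriptional change of ABCC3 in HepaRG after 48 h treatment, determined by qRT-PCR normalized to endogenous controls. Concentrations spanned eight half-log steps to 100 uM in 0.5% DMSO.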

[6] = read-out: ABC Transporter (ABCB11), ABCB11 (gene 8647); assay: LTEA_HepaRG_ABCB11: Life Technologies and Expression Analysis (LTEA) Assay for ABC Transporter (ABCB11) using HepaRG (AID 2283463); conditions: mRNA level, 48 h; actives raise or lower the signal
In short: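 ABCB11 transcript levels are read by Fluidigm TaqMan qRT-PCR after 48 h chemical treatment of human HepaRG cells. Concentrations span 100 uM downward in half-log steps with 0.5% DMSO; gain or loss is fitted against DMSO controls.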

[7] = read-out: ABC Transporter (ABCC2), ABCC2 (gene 1244); assay: LTEA_HepaRG_ABCC2: Life Technologies and Expression Analysis (LTEA) Assay for ABC Transporter (ABCC2) using HepaRG (AID 2283464); conditions: mRNA level, 48 h; actives raise or lower the signal
In short: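 After plating and 48 h culture, HepaRG medium is replaced with serum-free induction medium and chemicals are added (8 concentrations, max 100 uM, 0.5% DMSO) for 48 h. Total RNA then undergoes qRT-PCR for ABCC2 with housekeeping normalization.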

[8] = read-out: Broad substrate specificity ATP-binding cassette transporter ABCG2 (Homo sapiens) (UniProt Q9UNQ0); assay: LTEA_HepaRG_ABCG2: Life Technologies and Expression Analysis (LTEA) Assay for ABC Transporter (ABCG2) using HepaRG (AID 2283465); conditions: mRNA level, 48 h; actives raise or lower the signal
In short: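 Read-out is ABCG2 mRNA induction or loss quantified by qRT-PCR after 48 h chemical treatment of human HepaRG cells, normalized to three housekeeping genes. Concentrations reached 100 uM top in half-log steps; fitting was bidirectional against 0.5% DMSO.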

[9] = read-out: growth arrest and DNA damage 45 (GADD45B), GADD45B (gene 4616); assay: LTEA_HepaRG_GADD45B: Life Technologies and Expression Analysis (LTEA) Assay for growth arrest and DNA damage 45 (GADD45B) using HepaRG (AID 2283461); conditions: mRNA level, 48 h; actives raise or lower the signal
In short: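 Human HepaRG monolayers receive chemicals for 48 h at eight half-log concentrations, highest 100 uM, in 0.5% DMSO. Expression is measured by TaqMan qRT-PCR and normalized to ACTB, GAPDH and POLR2A.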

[10] = CEETOX_H295R_TESTO: CeeTox H295R High-throughput Steroidogenesis Assay for Testosterone (TESTO) (AID 2283457); conditions: actives raise or lower the signal
In short: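 Steroidogenesis in H295R cells following OECD 456 with minor changes; 48 h exposure. Medium testosterone by HPLC-MS/MS, DMSO as baseline, with MTT viability run in parallel.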

Measured: AC50

Sequence of Broad substrate specificity ATP-binding cassette transporter ABCG2 (Homo sapiens) (Q9UNQ0 whole entry, looked up): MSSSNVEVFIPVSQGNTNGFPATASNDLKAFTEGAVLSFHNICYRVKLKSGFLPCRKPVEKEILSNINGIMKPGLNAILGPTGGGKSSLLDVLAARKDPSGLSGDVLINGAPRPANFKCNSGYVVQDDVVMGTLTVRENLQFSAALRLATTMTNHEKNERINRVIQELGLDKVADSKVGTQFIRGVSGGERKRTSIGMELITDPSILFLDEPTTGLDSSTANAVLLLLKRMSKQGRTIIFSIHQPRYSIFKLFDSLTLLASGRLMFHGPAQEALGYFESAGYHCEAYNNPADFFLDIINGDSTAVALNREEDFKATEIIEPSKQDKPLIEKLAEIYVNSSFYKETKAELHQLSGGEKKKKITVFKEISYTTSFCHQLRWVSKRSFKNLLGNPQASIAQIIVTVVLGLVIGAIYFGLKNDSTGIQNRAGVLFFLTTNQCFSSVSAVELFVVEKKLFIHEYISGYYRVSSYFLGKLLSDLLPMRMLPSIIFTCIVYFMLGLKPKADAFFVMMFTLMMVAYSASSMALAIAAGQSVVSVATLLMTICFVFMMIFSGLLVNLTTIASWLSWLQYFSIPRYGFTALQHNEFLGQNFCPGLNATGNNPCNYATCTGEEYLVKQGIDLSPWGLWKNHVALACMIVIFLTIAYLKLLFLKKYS

O=C(NC(=O)c1cc(F)c(F)cc1Cl)Nc1cc(F)ccc1N1CCC(C(=O)O)CC1
active: [4] 21 µM | [6] 2.05 µM
not listed: [9] | [10]
inactive: all other assays above

Nc1ccc(-c2ccc(N)cc2)cc1
active: [4] 0.0737 µM | [6] 3.77 µM
not listed: [5] | [10]
inactive: all other assays above

O=C(O)C(F)(F)C(F)(F)C(F)(F)C(F)(F)C(F)(F)C(F)(F)C(F)(F)C(F)(F)C(F)(F)F
active: [1] 81.6 µM | [2] 85.5 µM | [4] 85.1 µM | [6] 61 µM | [7] 94.8 µM
inactive: [3] | [9] | [8]

CCCCCCCCCC[N+](C)(C)CCCCCCCCCC
inactive: [1] | [2] | [4]
active: [3] 76.7 µM | [9] 78.8 µM | [6] 15.8 µM | [7] 94.2 µM | [8] 72.8 µM

CCCN(CCC)N=O
not listed: [10]
inactive: all other assays above

ClC(Cl)=C(c1ccc(Cl)cc1)c1ccc(Cl)cc1
active: [2] 0.0693 µM | [4] 23.2 µM | [7] 10.8 µM | [8] 8.74 µM
not listed: [10]
inactive: all other assays above

O=C(NC(=O)c1c(F)cccc1F)Nc1cc(Cl)c(OC(F)(F)C(F)F)c(Cl)c1
active: [6] 50 µM
not listed: [9]
inactive: all other assays above

Clc1ccc(C(Cl)(Cl)Cl)cc1
not listed: [10]
inactive: all other assays above

CCCCCCOC(=O)c1ccccc1C(=O)OCCCCCC
not listed: [5] | [10]
inactive: all other assays above

COS(=O)(=O)OC
not listed: [5] | [10]
inactive: all other assays above

Clc1ccc(Cl)cc1
not listed: [5] | [10]
inactive: all other assays above

O=S(=O)(O)C(F)(F)C(F)(F)C(F)(F)C(F)(F)C(F)(F)C(F)(F)F
not listed: [9] | [10]
inactive: all other assays above

O=C(N[C@H]1CN2CCC1CC2)c1cc2ccoc2cn1
not listed: [5] | [9] | [10]
inactive: all other assays above

C[C@]12CCC(=O)C=C1CC[C@@H]1[C@@H]2CC[C@@]2(C)[C@H]1CC[C@]2(C)O
active: [2] 45.8 µM | [4] 5.73 µM | [6] 0.647 µM | [8] 9.08 µM
inactive: [1] | [3] | [7]

C=CC(=O)NCNC(=O)C=C
active: [6] 50 µM | [7] 16 µM
inactive: [1] | [2] | [3] | [4] | [8]

Cc1cccc([N+](=O)[O-])c1
not listed: [5] | [9] | [10]
inactive: all other assays above

C1CC2OC2CC1C1CO1 (configuration not stated)
not listed: [9] | [10]
inactive: all other assays above

Cc1ccccc1O
not listed: [5] | [9] | [10]
inactive: all other assays above

Oc1ccc(Cl)cc1Cl
not listed: [3] | [9] | [10]
inactive: all other assays above

CCOC(=O)C(O)(c1ccc(Cl)cc1)c1ccc(Cl)cc1
active: [4] 73 µM | [6] 38.9 µM
not listed: [9] | [10]
inactive: all other assays above

CN(C)c1nc(=O)n(C2CCCCC2)c(=O)n1C
not listed: [5] | [9] | [10]
inactive: all other assays above

Cc1cc2c3c(c1)C(c1ccccc1)=N[C@@H](NC(=O)c1ccncc1)C(=O)N3CC2
active: [3] 50 µM | [4] 5.26 µM | [8] 10.1 µM
inactive: [1] | [2] | [6] | [7]
